We go through 67 compounds from ChEMBL document CHEMBL4808148, “HDAC6 screening dataset using tau-based substrate in an enzymatic assay yields selective inhibitors and activators” (2021).

Assay [1] addresses T1, Protein deacetylase HDAC6 (Homo sapiens) (UniProt Q9UBN7).
T1 sequence (whole entry): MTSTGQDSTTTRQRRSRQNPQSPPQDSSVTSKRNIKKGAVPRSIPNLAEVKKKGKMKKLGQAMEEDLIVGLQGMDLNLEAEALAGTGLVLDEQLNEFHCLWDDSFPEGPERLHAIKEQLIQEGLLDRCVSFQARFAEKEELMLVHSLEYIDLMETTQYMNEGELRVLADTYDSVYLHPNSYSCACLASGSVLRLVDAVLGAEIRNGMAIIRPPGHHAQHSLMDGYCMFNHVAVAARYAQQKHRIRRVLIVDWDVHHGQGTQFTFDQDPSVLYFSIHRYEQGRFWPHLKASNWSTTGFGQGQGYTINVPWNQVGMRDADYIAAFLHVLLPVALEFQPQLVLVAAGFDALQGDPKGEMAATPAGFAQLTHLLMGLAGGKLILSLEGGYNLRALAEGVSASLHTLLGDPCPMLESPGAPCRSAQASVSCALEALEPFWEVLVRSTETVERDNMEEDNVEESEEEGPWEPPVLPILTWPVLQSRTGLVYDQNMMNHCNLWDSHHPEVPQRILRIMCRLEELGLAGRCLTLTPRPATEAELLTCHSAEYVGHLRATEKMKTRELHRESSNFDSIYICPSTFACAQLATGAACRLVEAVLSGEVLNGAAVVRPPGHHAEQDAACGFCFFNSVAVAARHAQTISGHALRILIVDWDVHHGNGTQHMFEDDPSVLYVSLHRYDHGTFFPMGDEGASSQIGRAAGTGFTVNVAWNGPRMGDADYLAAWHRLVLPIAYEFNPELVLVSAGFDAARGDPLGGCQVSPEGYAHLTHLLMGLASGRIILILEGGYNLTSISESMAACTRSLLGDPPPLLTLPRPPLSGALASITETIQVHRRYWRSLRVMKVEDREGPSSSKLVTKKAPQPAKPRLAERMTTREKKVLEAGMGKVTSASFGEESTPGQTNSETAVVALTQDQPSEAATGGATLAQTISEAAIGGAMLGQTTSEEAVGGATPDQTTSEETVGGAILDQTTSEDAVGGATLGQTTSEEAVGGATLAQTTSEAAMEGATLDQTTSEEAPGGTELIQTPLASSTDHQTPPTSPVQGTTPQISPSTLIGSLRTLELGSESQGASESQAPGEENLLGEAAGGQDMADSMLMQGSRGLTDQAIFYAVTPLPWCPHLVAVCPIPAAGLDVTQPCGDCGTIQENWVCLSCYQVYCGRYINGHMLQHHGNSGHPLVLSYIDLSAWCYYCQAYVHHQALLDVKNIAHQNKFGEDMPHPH
Conditions: at 10 µM.

Assay [2] has as its target Protein deacetylase HDAC6 (Homo sapiens) (UniProt Q9UBN7). Conditions: at 10 µM. The source holds these as a separate data set.

About 390 (7%) of roughly 5,600 compounds showed an effect of 50% or more. The full list was thinned out, with strong results kept by preference. Non-standard residues stand in square brackets, D forms with d. Residues, ends and D or L forms follow the SMILES beside them. dTrp(2-Me) = Cc1[nH]c2ccccc2c1C[C@@H](N)C(=O)O

By inhibition is commonly meant the change of the read-out against control, counted positive when it falls. On to `Cn1nc(-c2ccc(C(F)(F)F)cc2)nc2c(=O)n(C)c(=O)nc1-2`, for which the inhibition in assay [1] came to 12.3%.

Take `CC(CN(C)C)CN1c2ccccc2Sc2ccccc21` (configuration not stated): in assay [1], the inhibition was 30.9%.

`N[C@@H]1CCCN(c2c(/C=C3\SC(=O)NC3=O)cccc2-c2ccccc2)C1`: the inhibition in assay [1] amounted to 104%.

In the case of `Cc1nn(-c2ccccc2)c(C)c1/C=N/N1CCN(Cc2ccccc2)CC1`, the inhibition in assay [1] is 9.22%.

For `c1ccc2c(Oc3nc(Nc4ccc(N5CCOCC5)cc4)c4ncn(C5CCCCC5)c4n3)cccc2c1`, the inhibition in assay [1] stood at 2.11%.

Consider `CN(C)CCN1C(=O)c2cccc3cc(N)cc(c23)C1=O`, for which the inhibition in assay [1] came to 24.8%.

For the compound `Oc1cc(O)c2c(c1)O[C@H](c1ccc(O)c(O)c1)[C@H](O)[C@H]2c1c(O)cc(O)c2c1O[C@H](c1ccc(O)c(O)c1)[C@H](O)C2`, the inhibition in assay [1] stood at 11%.

For `Nc1nccc2c1ncn2[C@@H]1C=C(CO)[C@@H](O)[C@H]1O`, in assay [1], the inhibition was found to be -4.17%.

Turning to `O=C(Nc1c[nH]nc1-c1nc2ccc(CN3CCOCC3)cc2[nH]1)NC1CC1`, in assay [1], the inhibition was 32.3%.

Regarding `O=C(O)c1cccc(-c2noc(-c3ccccc3F)n2)c1`, the inhibition in assay [1] worked out at 105%.

Regarding `O=c1[nH]nc2c3c(cccc13)N=C(CN1Cc3ccccc3C1)N2`, the inhibition in assay [1] is -8.46%.

As to `CC12CCC(C(=O)N(CCCCN3CCN(c4ccccn4)CC3)C1=O)C2(C)C` (configuration not stated), the inhibition in assay [1] is 4.93%.

As to `Cc1cc(-c2ccc(/N=N/c3ccc4c(S(=O)(=O)O)cc(S(=O)(=O)O)c(N)c4c3O)c(C)c2)ccc1/N=N/c1ccc2c(S(=O)(=O)O)cc(S(=O)(=O)O)c(N)c2c1O`, in assay [1], the inhibition stood at 80.8%.

As to `O=C(OCC(O)CO)c1ccccc1Nc1ccnc2cc(Cl)ccc12` (configuration not stated), the inhibition in assay [1] turned out to be 94.8%.

Consider `CCOC(=O)Nc1ccc2c(c1)N(C(=O)CCN1CCOCC1)c1ccccc1S2`, for which the inhibition in assay [1] was determined as -0.7%.

As for `O=c1c2ccccc2nc2n1CCCCC2`, in assay [1], the inhibition stood at 111%.

For `CC1(N)CCN(c2cnc(-c3cccc(Cl)c3Cl)c(N)n2)CC1`, the inhibition in assay [1] was 21.6%.

In the case of `CN(C(=O)CCCOc1ccc2[nH]c(=O)ccc2c1)C1CCCCC1`, in assay [1], the inhibition is -1.06%.

Take `C/C(=C\C(=O)Nc1ccccc1C(=O)O)c1ccc2ccccc2c1`: the inhibition in assay [1] is 27.8%.

With `CC1(C)C(/C=C/C=C/C=C/C=C2\N(CCCCS(=O)(=O)O)c3ccc4ccccc4c3C2(C)C)=[N+](CCCCS(=O)(=O)[O-])c2ccc3ccccc3c21`, in assay [1], the inhibition was found to be 21.1%.

As for `COc1ccc2c(C(=S)N(C)CC(=O)O)cccc2c1C(F)(F)F`, the inhibition in assay [1] turned out to be 8.32%.

Turning to `CN(C)CC/C=C1/c2ccccc2COc2ccc(CC(=O)O)cc21`, the inhibition in assay [1] is 2.79%.

Take `OC[C@H]1OC(O)[C@H](F)[C@@H](O)[C@H]1O` (some centres not stated): the inhibition in assay [1] turned out to be -0.45%.

As to `COc1cc(N2CCC(O)CC2)ccc1Nc1cc(Nc2ccccc2S(=O)(=O)C(C)C)c2cc[nH]c2n1`, in assay [1], the inhibition is 12.8%.

With `CN(C)/C=N/c1c(I)cc(I)c(CCC(=O)O)c1I`, the inhibition in assay [1] was 6.5%.

Take `CCC(=O)c1ccc(O)cc1`: the inhibition in assay [1] was 7.92%.

In the case of `COc1cc(CN(CCN)C(=O)c2cccs2)ccc1OCc1ccccc1`, in assay [1], the inhibition is -2.87%.

As for `COc1ccc(C(=O)/C(Br)=C/C(=O)O)cc1`, the inhibition in assay [1] is -2.93%.

On to `COc1cccc(-c2cc(=O)c3ccccc3o2)c1N`, for which the inhibition in assay [1] worked out at 97.4%.

As to `N#CC(Cc1ccc(O)cc1)c1ccc(O)cc1` (configuration not stated), the inhibition in assay [1] was 21.2%.

In the case of `COc1cc(C(=S)N2CCOCC2)cc(OC)c1OC`, the inhibition in assay [1] is 14.8%.

For the compound `CN(C)C(=N)NCCC[C@H](N)C(=O)O`, in assay [1], the inhibition stood at 23.2%.

Regarding `C[C@H]1NCc2cc(-c3ccc4c(=O)c(C(=O)O)cn(C5CC5)c4c3OC(F)F)ccc21`, in assay [1], the inhibition stood at 14.9%.

For `CCN1CCN(Cc2ccc(Nc3ncc(F)c(-c4cc(F)c5nc(C)n(C(C)C)c5c4)n3)nc2)CC1`, the inhibition in assay [1] was -7.99%.

With `CCCN(C/C=C/I)C1CCc2cccc(O)c2C1` (configuration not stated), the inhibition in assay [1] was 14.4%.

Consider `COc1cccc(OC)c1-c1cc(C(=O)N[C@@H](CC(C)C)C(=O)O)nn1-c1ccnc2cc(Cl)ccc12`, for which, in assay [1], the inhibition stood at 6.09%.

Consider `Nc1nccc(/C=C/c2ccccc2)n1`, for which, in assay [1], the inhibition was 99.6%.

Regarding `N=C1NC(=O)/C(=C/c2ccc(O)cc2)S1`, the inhibition in assay [1] worked out at 28.8%.

In the case of `Cc1cc(C)n(-c2cccc([C@H](CC(=O)O)CN3CC[C@@H](CCc4ccc5c(n4)NCCC5)C3)c2)n1`, in assay [1], the inhibition was -4.01%.

Regarding `COc1cc(O)c2c(c1)C(=O)c1cc(C)cc(O)c1C2=O`, in assay [1], the inhibition was 24.3%.

On to `COc1cc2c(cc1OCCCN1CCCC1)N=C(N)C21CCC1`, for which the inhibition in assay [1] came to -4.1%.

As to `Cc1noc(NS(=O)(=O)c2cccc3c(N(C)C)cccc23)c1C`, the inhibition in assay [1] came to 29.9%.

`COc1ccc(C(=O)c2ccc(C)cc2)c(O)c1`: in assay [1], the inhibition came out at 50.7%.

`Cc1cc(=O)oc2c(C=O)c(O)ccc12`: the inhibition in assay [1] turned out to be -7.63%.

On to `CCCCc1nc2cc(/C=C/C(=O)NO)ccc2n1CCN(CC)CC`, for which the inhibition in assay [1] was 102%.

`O=C(Nc1ccc(Cl)cc1)Nc1cccc(-c2cccc(N3CCCC3)n2)c1`: in assay [1], the inhibition is 20.6%.

For the compound `O=C(O)CC(O)C(=O)O` (configuration not stated), the inhibition in assay [1] was 3.05%.

With `COc1ccccc1OC(=O)C(C)c1ccc(CC(C)C)cc1` (configuration not stated), in assay [1], the inhibition came out at 10.7%.

On to `Clc1cc(Cl)c(OCC#CI)cc1Cl`, for which, in assay [1], the inhibition was 4.74%.

As to `O=c1c(O[C@@H]2O[C@H](CO)[C@H](O)[C@H](O)[C@H]2O)c(-c2ccc(O)c(O)c2)oc2cc(O)cc(O)c12`, the inhibition in assay [1] was determined as 28.9%.

As to `C(#Cc1nc2ncccc2nc1OCCN1CCCC1)c1ccccc1`, the inhibition in assay [1] is 30.5%.

As for `Cc1[nH]c2ccccc2c1C[C@@H](NC(=O)[C@@H](N)Cc1c[nH]cn1)C(=O)N[C@@H](C)C(=O)N[C@@H](Cc1c[nH]c2ccccc12)C(=O)N[C@H](Cc1ccccc1)C(=O)N[C@@H](CCCCN)C(N)=O` (H-H[dTrp(2-Me)]AW[dF]K-NH2), the inhibition in assay [1] was -0.06%.

With `O=C1C(Cl)=C(NCCN2CCOCC2)C(=O)c2ncccc21`, in assay [1], the inhibition is -2.93%.

Consider AURANOFIN, CHEMBL1366, for which, in assay [2], the inhibition is -8.98%.

Turning to “Antimonyl (potassium tartrate trihydrate), CHEMBL2097098”, the inhibition in assay [2] was 13.3%.

Regarding “ANTIMONY POTASSIUM TARTRATE TRIHYDRATE, CHEMBL2097098”, the inhibition in assay [2] stood at 31.4%.

As for “BIS(MALTOLATO)OXOVANADIUM(IV), CHEMBL286447”, the inhibition in assay [2] was 51.3%.

Turning to `O[C@H]1[C@H](O)[C@@H](O)[C@H](O)[C@@H](O)[C@H]1O`, the inhibition in assay [1] turned out to be 22.8%.

As to `COc1ccc(Cl)c(Nc2ncnc3cc(OCC4CCN(C)CC4)c(OC)cc23)c1`, in assay [1], the inhibition turned out to be 6.69%.

On to `CC(C)N(CCC(=O)c1ccc2ccccc2c1)Cc1ccccc1`, for which, in assay [1], the inhibition is 59.8%.

With `NS(=O)(=O)C#Cc1ccccc1`, in assay [1], the inhibition stood at -0.7%.

Consider `CCSc1ccc2c(c1)N(CCCN1CCN(C)CC1)c1ccccc1S2`, for which the inhibition in assay [1] was 70.4%.

For the compound `NC(=O)c1ccc([N+](=O)[O-])cc1Cl`, the inhibition in assay [1] turned out to be 8.11%.

Turning to `C=C[C@]1(C)CC[C@@H](C(=C)C)C[C@H]1C(=C)C`, the inhibition in assay [1] turned out to be 7.53%.

Turning to `CC(C)C(=O)OC[C@@]1(N=[N+]=[N-])O[C@@H](n2ccc(N)nc2=O)[C@H](OC(=O)C(C)C)[C@@H]1OC(=O)C(C)C`, the inhibition in assay [1] was 10.6%.

With `N=C(N)SCCc1ccc(OCc2ccc([N+](=O)[O-])cc2)cc1`, the inhibition in assay [1] was 9.62%.

Take `CC(C)C(=O)c1ccc(O)c(O)c1`: the inhibition in assay [1] worked out at -4.84%.
